Laboratory results as given in publication PMC7819943, “Rice protein-binding microarrays: a tool to detect cis-acting elements near promoter regions in rice”.
In all, about 68,000 sequences were measured (“fluorescence intensity (a.u.)”: median about 9,100, highest 2% from about 16,000 on). Only a selection was taken, and the highest values are over-represented in it overall.

biological target: OsWRKY34 (Oryza sativa, UniProt Q0JBA9 1-250); test: protein-binding microarray (RPBM); PBS, 2% BSA, 51.3 ng/ul salmon testes DNA, 50 uM zinc acetate, 200 nM TF, 25 C, 1 h; high values mean tight binding; conditions: protein: recombinant; tags: N-terminal polyhistidine and DsRed monomer fusion (pET32a); label: CyDye5-dUTP incorporated in the synthesized complementary strand; 3' TTTTT single-stranded linker to array surface; dsDNA, one strand shown
Sequence (Q0JBA9 entry or part of it): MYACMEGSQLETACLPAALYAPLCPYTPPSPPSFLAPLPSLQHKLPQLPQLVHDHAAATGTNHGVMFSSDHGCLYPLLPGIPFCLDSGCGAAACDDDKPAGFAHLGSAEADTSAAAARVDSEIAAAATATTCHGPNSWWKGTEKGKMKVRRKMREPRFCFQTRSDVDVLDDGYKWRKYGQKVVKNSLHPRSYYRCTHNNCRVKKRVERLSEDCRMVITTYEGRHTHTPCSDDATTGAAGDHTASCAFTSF
Outline: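 Binding signal here means per-feature fluorescence intensity in arbitrary units. The values were read on an Axon 4000B scanner after a custom Agilent array, double-stranded by primer extension with Cy5-dUTP, was incubated with 200 nM protein at 25 °C for 1 h in PBS with 2% BSA, salmon testes DNA and 50 µM zinc acetate, then washed. The proteins were transcription factors with an N-terminal polyhistidine tag and DsRed, expressed in E. coli BL21-CodonPlus and purified on Ni–NTA.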

Sequence	binding signal
CTAGTAGTGCACACAAGCGGCAGCAGGAGGGGAGGGTGGTCGGAGTCACCTAGTGCAG	9190 fluorescence intensity (a.u.)
CTACATGGGTGTTGACTCATTTTATTTATCTTTTTCTCCACGGAGTCACCTAGTGCAG	10300 fluorescence intensity (a.u.)
ACCGTTGACTTTTTAGCACATGATTGATCGTTCGTTTTATCGGAGTCACCTAGTGCAG	33800 fluorescence intensity (a.u.)
TTTTCTATTTCCCACTACTTTTCGTCATTTTTCTAATATTCGGAGTCACCTAGTGCAG	18100 fluorescence intensity (a.u.)
ATCCTGTATCGTCCAGAATGCTTCTTCCATCCTAATCACCCGGAGTCACCTAGTGCAG	9220 fluorescence intensity (a.u.)
TTTCTTCTTCTCGTCTCTTCTCGCCGCCGCCGCCGCAATGCGGAGTCACCTAGTGCAG	9300 fluorescence intensity (a.u.)
CGTATCTGCTCTGTTTTTCATCTCCTGTCATTTGTCTAAACGGAGTCACCTAGTGCAG	18500 fluorescence intensity (a.u.)
GTGGGGCCCACCTGTCGGGGCGGTTGATGGGCTCTTCTAGCGGAGTCACCTAGTGCAG	8370 fluorescence intensity (a.u.)
GATTTTTTTTTTCTCGTCTCCTCGTTTTTGCTTGCCTTTCCGGAGTCACCTAGTGCAG	19200 fluorescence intensity (a.u.)
CGTTTTTGCTCGGGTGGGCTGGGTTAGGGACTCATCTGCACGGAGTCACCTAGTGCAG	23800 fluorescence intensity (a.u.)
CCACGATCACATTCACCTCCCATCCCACGACGTTGCTCTCCGGAGTCACCTAGTGCAG	8850 fluorescence intensity (a.u.)
TTGTCCTCAGCCGGCAGTGTAGGTTCCGGGAGGGCGGGGTCGGAGTCACCTAGTGCAG	19300 fluorescence intensity (a.u.)
TATACTTGTTGGCTGCTGCTTTGTGTGTGGTGTGTTGTTTCGGAGTCACCTAGTGCAG	10400 fluorescence intensity (a.u.)
AAGACGAATGATCAAACACGTACTAAAAAAGTCAACGGTGCGGAGTCACCTAGTGCAG	11600 fluorescence intensity (a.u.)
AACGTTTGATTTTTCATTTCTCTTATTACTGACTTATTTACGGAGTCACCTAGTGCAG	9850 fluorescence intensity (a.u.)
ACTTAATCCATTTTCTTTTCTTCTCCTATTTTTCCATCAACGGAGTCACCTAGTGCAG	9970 fluorescence intensity (a.u.)
CTCCCGAGGAAGATGACGAGGAGTCAGTCAACAGTTGACTCGGAGTCACCTAGTGCAG	8130 fluorescence intensity (a.u.)
TGAACGCTTCCCTGTGTTTGTGGTTACTGCCTTACTGGTTCGGAGTCACCTAGTGCAG	9210 fluorescence intensity (a.u.)
CTTGTCTCTCTTTCTCTTTCTCTCTCTCTCACCTGTTATTCGGAGTCACCTAGTGCAG	9740 fluorescence intensity (a.u.)
GTTCCTGATATGTTTTTTTGTTGGTTGCAGGATGGCAAGACGGAGTCACCTAGTGCAG	8880 fluorescence intensity (a.u.)
GGGCGGAGCGGGGCGGAGGGAGAGGAGGGAGAGGAGGGAGCGGAGTCACCTAGTGCAG	8480 fluorescence intensity (a.u.)

Sequence	binding signal
ACTCTTATTGTCTTCACGTTGTCTTATCAGCCACGATCAACGGAGTCACCTAGTGCAG	17900 fluorescence intensity (a.u.)
CCTTCTTTCCCTTTTCCCATCTGGCAAGATTTTTCTTATTCGGAGTCACCTAGTGCAG	9610 fluorescence intensity (a.u.)
GTGGGTTGGGCCAAAGAAAGGTAGGCTGAGTGGAGGGATGCGGAGTCACCTAGTGCAG	10400 fluorescence intensity (a.u.)
CCGTATTTGAATATATGACGCCGTTGACTTTTTAACTAATCGGAGTCACCTAGTGCAG	17900 fluorescence intensity (a.u.)
CATCTGCACGCATATATATCTGTAAACTCAGCGCGTTTTTCGGAGTCACCTAGTGCAG	8100 fluorescence intensity (a.u.)
GTCCCTAAATATTTGACGCCGTTGACTTTTTTAAACATGTCGGAGTCACCTAGTGCAG	28500 fluorescence intensity (a.u.)
CAAGCTGTTACTTTCTTGGTGGGCTTCTGTGTGCTTTATTCGGAGTCACCTAGTGCAG	9940 fluorescence intensity (a.u.)
AAGTTATAAGATGTTTTGACTTTGGTCAAAGTCAAACTGCCGGAGTCACCTAGTGCAG	14600 fluorescence intensity (a.u.)
GAGTGGTGGAGGGTTGTGATTGGATGAGTAGTGGAGGTAGCGGAGTCACCTAGTGCAG	8760 fluorescence intensity (a.u.)
CTACGTGAGCTCGTTGCTGTGTCTCCTCTCTCTGCATCGCCGGAGTCACCTAGTGCAG	9690 fluorescence intensity (a.u.)
TACTTACTCCCTCCGTATTTTAATGTATGACGCCGTTGACCGGAGTCACCTAGTGCAG	14200 fluorescence intensity (a.u.)
ACTTGATTTACGAACAGACATTTTTTATTTTTCTACACCACGGAGTCACCTAGTGCAG	9230 fluorescence intensity (a.u.)
AGGTTCCGGGAGGGCGGGGTGGAGCACGAGGCGGCGGTGCCGGAGTCACCTAGTGCAG	10600 fluorescence intensity (a.u.)
GAGGTCTACTGTTATTGGGGATTCTTTTTGGGTGGGGTGGCGGAGTCACCTAGTGCAG	31300 fluorescence intensity (a.u.)
GGCCGGGCGAGGCGCTGGGAGGTGGCGGCTAGCGGCGGGGCGGAGTCACCTAGTGCAG	8500 fluorescence intensity (a.u.)
CGCTGTTCAGACGTTGACTCTCGTTGTTTTTATAGTTTTTCGGAGTCACCTAGTGCAG	14600 fluorescence intensity (a.u.)
GTAATTAACCAGAATTCAGGTTTTGTCAGTGCCACCATCACGGAGTCACCTAGTGCAG	9850 fluorescence intensity (a.u.)
AGAGGGATGGGTGTTTGATTGGAGTGGGTTGGGAGCCATGCGGAGTCACCTAGTGCAG	9390 fluorescence intensity (a.u.)
ATAGTACGAATGGTTAGCCCAAAAGTCAGTGTCTTCATTCCGGAGTCACCTAGTGCAG	10300 fluorescence intensity (a.u.)
TTTTTAGGGTGTGGGTATTAGTTGGAAAATACAATAAATGCGGAGTCACCTAGTGCAG	9530 fluorescence intensity (a.u.)
CCGTATTTTAATGCACGACACCTTTGACTTTTTGATAAACCGGAGTCACCTAGTGCAG	9990 fluorescence intensity (a.u.)
